# Test results taken from ChEMBL document CHEMBL3988442, “University of Dundee, Small-Polar-MMV Screening Library” (2021).
# For some assays here: Potency and affinity values are given separately.
# Experiments:
# Set-up in all cases: scale not given: direction of the effect not stated beside the values
# [1] = biological target: Protein translocase subunit SecA (Escherichia coli (strain K12)) (UniProt P10408); assay: Assay to Identify E. coli SecA ATPase Inhibitors; assay type: functional; details: 30 µM
# Protein translocase subunit SecA (Escherichia coli (strain K12)), sequence (P10408 whole entry): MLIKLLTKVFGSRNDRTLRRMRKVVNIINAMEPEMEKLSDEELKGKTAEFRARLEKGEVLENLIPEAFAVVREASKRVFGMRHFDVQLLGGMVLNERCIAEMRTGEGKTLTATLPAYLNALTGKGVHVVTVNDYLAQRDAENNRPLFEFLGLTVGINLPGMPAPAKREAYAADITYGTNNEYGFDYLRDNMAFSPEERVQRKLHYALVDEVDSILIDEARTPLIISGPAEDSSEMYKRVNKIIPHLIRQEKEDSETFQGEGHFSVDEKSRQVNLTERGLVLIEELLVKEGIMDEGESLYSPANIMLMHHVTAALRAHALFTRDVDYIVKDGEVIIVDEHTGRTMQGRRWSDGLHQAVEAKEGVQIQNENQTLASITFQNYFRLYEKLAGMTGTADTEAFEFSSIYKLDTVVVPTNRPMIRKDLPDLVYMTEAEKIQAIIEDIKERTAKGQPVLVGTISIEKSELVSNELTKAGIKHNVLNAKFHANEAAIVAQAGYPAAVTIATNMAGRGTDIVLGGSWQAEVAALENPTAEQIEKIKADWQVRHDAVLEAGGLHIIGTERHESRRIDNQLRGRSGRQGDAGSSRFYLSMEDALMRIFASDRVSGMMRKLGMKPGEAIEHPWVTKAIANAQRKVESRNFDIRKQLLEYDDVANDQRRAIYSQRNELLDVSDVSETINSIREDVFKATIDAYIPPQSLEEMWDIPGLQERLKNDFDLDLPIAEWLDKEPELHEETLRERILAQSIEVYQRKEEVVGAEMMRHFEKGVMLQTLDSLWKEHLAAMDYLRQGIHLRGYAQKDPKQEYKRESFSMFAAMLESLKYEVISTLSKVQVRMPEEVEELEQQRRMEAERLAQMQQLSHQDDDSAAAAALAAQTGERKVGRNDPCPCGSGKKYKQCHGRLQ
# [2] = biological target: T1, Ubiquitin-activating enzyme e1, putative (Leishmania donovani (strain BPK282A1)) (UniProt E9BSI1); assay: Leishmania donovani Ubiquitin Activating Enzyme (LdE1); assay type: functional; details: 30 µM
# T1 sequence (whole entry): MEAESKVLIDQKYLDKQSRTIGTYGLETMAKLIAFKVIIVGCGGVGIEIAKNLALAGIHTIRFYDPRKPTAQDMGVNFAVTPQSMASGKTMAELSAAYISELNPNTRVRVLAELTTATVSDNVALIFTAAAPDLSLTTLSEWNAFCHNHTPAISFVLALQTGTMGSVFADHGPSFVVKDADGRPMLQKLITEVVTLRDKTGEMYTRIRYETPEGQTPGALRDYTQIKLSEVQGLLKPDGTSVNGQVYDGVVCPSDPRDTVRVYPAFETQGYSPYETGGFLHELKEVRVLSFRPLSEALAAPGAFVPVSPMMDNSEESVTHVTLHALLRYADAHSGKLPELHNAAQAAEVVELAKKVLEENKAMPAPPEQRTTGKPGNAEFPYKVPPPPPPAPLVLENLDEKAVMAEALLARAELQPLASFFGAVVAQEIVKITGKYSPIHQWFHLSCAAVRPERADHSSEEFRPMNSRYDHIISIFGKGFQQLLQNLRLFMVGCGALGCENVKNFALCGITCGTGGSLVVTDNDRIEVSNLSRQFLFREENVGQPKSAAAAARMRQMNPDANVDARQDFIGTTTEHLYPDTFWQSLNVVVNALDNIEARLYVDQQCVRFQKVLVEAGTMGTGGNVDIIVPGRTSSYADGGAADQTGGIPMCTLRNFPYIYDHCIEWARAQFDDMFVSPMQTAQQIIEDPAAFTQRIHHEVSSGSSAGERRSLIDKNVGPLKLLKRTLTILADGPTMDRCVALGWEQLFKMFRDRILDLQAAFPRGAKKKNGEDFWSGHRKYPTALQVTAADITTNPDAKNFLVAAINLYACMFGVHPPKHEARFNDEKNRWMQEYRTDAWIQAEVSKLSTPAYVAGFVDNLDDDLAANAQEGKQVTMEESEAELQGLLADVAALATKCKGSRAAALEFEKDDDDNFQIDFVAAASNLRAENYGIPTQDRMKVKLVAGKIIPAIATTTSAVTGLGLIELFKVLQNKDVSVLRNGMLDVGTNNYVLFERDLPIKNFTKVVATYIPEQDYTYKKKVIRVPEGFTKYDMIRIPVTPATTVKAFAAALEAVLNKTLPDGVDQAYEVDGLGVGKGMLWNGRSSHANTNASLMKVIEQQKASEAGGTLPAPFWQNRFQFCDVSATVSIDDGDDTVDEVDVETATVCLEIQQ
# [3] = biological target: AMP-activated protein kinase, AMPK (Homo sapiens) (UniProt P54646+O43741+P54619+Q9UGJ0+Q9Y478+Q13131+Q9UGI9); assay: AMP-dependent Kinase enzyme assay. An in vitro enzyme assay that detects ADP turnover that is directly proportional to AMPK activity. This uses naive AMPK that is activated during the assay with MK-8722; assay type: functional; details: 30 µM
# [4] = biological target: Sialic acid-binding Ig-like lectin 9 (Homo sapiens) (UniProt Q9Y336); assay: Hs-Siglec9 ALPHAscreen SOP 20170721; details: 10 µM
# Sialic acid-binding Ig-like lectin 9 (Homo sapiens), sequence (Q9Y336 whole entry): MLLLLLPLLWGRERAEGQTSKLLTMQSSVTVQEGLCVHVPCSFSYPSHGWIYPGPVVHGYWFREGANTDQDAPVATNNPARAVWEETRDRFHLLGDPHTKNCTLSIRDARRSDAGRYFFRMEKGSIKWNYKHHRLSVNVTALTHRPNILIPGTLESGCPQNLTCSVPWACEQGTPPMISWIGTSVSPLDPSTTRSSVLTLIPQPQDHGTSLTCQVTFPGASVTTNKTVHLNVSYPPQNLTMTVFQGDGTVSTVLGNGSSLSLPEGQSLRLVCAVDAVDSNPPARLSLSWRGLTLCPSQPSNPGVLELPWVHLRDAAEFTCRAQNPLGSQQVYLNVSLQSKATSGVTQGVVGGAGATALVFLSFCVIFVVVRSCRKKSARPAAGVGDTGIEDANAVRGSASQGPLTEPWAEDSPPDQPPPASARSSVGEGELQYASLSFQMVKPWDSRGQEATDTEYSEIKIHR
# Trypanosoma cruzi = assay: Trypanosoma cruzi phosphomannomutase and mannose-1-phosphate guanylyltransferase assay; assay type: functional; details: 10 µM
# [5] = biological target: T2, Arginase-2, mitochondrial (Homo sapiens) (UniProt P78540); assay: in vitro enzyme assay to detect the production of urea directly proportional to the activity of Arginase II; assay type: functional; details: 33.3 µM; also: in the data most compounds retested in dose-response had high values
# T2 sequence (whole entry): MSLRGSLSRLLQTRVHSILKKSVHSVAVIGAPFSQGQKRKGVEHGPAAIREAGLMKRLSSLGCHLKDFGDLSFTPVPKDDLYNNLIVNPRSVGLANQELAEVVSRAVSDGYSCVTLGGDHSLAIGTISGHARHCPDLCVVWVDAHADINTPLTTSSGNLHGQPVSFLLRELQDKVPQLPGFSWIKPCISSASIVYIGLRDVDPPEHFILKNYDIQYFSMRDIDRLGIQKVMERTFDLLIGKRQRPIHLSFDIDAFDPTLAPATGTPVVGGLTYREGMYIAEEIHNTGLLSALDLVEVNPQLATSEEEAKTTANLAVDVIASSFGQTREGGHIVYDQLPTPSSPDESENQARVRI
# [6] = biological target: T3, Proteasome subunit beta (Trypanosoma cruzi) (UniProt O96673); assay: Trypanosoma cruzi proteasome chymotrypsin-like activity (TcProtChymo) assay.; also: in the data most compounds retested in dose-response had high values; assay type: functional; details: 9.37 µM
# T3 sequence (whole entry): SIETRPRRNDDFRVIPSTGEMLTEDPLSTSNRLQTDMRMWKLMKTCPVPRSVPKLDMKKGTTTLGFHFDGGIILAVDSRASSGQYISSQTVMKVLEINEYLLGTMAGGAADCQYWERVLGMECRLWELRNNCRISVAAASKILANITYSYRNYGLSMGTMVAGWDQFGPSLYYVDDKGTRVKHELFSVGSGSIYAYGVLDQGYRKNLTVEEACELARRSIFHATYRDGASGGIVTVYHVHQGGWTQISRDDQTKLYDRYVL
# Homo sapiens = organism: Homo sapiens; assay: To identify inhibition of the IFN signalling (Jak-Stat) pathway via expression of an eGFP reporter gene under the control of an IFN-stimulated response element (ISRE) containing MxA promoter.; assay type: functional; details: 30 µM
# [7] = biological target: T4, Tyrosyl-tRNA synthetase, putative (Trypanosoma cruzi (strain CL Brener)) (UniProt Q4DSP6); assay: Trypanosoma cruzi tyrosyl tRNA synthetase (TcYRS) _High Tyrosine SOP; assay type: functional; details: 30 µM; also: in the data most compounds retested in dose-response had high values
# T4 sequence (whole entry): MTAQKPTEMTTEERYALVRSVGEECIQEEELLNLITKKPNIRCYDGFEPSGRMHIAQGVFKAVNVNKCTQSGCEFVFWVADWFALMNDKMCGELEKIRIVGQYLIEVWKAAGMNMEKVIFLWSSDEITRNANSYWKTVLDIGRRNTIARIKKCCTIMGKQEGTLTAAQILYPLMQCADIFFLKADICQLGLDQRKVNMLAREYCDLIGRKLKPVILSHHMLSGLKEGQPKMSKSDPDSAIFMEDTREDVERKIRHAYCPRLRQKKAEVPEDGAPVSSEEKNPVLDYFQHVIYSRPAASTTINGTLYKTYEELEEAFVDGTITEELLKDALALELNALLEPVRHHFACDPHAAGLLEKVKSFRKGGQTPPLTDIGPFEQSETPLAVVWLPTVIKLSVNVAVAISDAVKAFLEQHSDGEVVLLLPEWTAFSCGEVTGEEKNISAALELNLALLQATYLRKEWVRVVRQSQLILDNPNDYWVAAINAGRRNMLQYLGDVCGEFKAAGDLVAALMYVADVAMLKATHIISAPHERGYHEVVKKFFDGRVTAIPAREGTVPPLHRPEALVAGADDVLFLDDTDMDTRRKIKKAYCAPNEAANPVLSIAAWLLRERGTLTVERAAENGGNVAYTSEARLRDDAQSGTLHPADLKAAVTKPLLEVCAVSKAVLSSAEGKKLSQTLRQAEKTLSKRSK
# [8] = biological target: T4, Tyrosyl-tRNA synthetase, putative (Trypanosoma cruzi (strain CL Brener)); assay: Trypanosoma cruzi tyrosyl tRNA synthetase (TcYRS) SOP; assay type: functional; details: 30 µM
# [9] = biological target: Chromo domain-containing protein 1 (Saccharomyces cerevisiae (strain ATCC 204508 / S288c) (Baker's yeast)) (UniProt P32657); assay: ScCHD-1 Enzyme Inhibition Assay; assay type: functional; details: 30 µM; also: in the data most compounds retested in dose-response had high values
# Chromo domain-containing protein 1 (Saccharomyces cerevisiae (strain ATCC 204508 / S288c) (Baker's yeast)), sequence (P32657 whole entry, the tested form may be a part): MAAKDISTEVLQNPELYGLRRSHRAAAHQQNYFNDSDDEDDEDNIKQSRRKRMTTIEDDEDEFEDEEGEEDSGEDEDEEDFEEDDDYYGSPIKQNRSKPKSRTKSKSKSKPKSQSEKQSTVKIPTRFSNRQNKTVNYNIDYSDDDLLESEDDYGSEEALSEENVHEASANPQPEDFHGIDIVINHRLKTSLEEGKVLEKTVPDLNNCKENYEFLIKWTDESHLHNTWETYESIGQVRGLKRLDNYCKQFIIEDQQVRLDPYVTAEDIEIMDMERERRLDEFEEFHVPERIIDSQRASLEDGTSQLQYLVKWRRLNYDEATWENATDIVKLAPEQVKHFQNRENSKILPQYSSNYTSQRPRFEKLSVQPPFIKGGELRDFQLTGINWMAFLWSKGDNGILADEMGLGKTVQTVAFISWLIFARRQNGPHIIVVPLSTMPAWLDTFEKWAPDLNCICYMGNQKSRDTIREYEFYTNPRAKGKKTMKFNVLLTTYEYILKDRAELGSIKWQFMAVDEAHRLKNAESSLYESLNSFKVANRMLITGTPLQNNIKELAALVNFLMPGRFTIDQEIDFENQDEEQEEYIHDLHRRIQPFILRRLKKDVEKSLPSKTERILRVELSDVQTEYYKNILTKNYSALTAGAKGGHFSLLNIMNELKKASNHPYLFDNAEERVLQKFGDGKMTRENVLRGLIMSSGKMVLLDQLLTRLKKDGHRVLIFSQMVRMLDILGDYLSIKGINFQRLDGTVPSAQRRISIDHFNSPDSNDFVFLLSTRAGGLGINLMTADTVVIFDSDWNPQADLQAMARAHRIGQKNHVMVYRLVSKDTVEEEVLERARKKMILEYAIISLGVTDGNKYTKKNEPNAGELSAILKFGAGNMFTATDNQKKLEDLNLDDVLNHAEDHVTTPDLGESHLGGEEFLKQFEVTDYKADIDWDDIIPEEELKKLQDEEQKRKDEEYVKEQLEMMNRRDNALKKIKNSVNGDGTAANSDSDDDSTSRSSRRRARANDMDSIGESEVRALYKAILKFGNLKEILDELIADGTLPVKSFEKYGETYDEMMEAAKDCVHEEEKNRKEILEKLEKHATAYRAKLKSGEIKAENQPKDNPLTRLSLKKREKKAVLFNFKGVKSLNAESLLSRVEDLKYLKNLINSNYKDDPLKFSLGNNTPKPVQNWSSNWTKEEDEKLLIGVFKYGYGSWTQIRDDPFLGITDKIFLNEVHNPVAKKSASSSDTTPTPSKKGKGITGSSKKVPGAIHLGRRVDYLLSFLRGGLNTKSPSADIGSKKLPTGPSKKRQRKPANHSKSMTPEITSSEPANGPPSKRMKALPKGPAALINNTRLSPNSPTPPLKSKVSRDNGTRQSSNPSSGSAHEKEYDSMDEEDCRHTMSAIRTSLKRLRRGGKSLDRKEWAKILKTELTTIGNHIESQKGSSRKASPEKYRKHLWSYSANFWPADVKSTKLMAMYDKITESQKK
Structure (SMILES),Percent Effect [1],Percent Effect [2],Percent Effect [3],Percent Effect [4],Percent Effect (Trypanosoma cruzi),Percent Effect [5],Percent Effect [6],Percent Effect (Homo sapiens),Percent Effect [7],Percent Effect [8],Percent Effect [9]
CC(C)CC1SCC(=O)Nc2c1cnn2C(C)C (configuration not stated),-3.15%,22.7%,1.11%,2.31%,4.71%,-4.05%,16.3%,5.92%,7.41%,20.5%,-5.98%
COc1ccc(OC)c(CNCCc2cc(F)cc3c2OCOC3)c1,-5.17%,-6.94%,-9.7%,2.47%,4.57%,-3.09%,7.19%,4.72%,2.1%,2.56%,-2.06%
Cc1noc([C@@]23CCO[C@@H]2CCN(C(=O)C2CCOCC2)C3)n1,-0.432%,10.7%,2.61%,-3.48%,-1.54%,-51.8%,13.2%,-1.95%,7.29%,20%,-7.84%
CC1c2ncc(COc3cccnc3)n2CCN1C(=O)C1=CCCC1 (configuration not stated),-4.3%,12%,-0.286%,5.22%,-2.75%,-1.58%,9.43%,16.6%,7.41%,10.3%,-7.55%
COc1cccc(C2CCCN2Cc2nc3c(cnn3C)c(=O)[nH]2)c1 (configuration not stated),-0.893%,22.8%,2.53%,-5.13%,0.661%,3.8%,14.2%,17.2%,6.4%,24.1%,-5.39%
O=C(C1CCOCC1)N1CCO[C@H]2[C@@H](OCc3ccncc3)CC[C@@H]21,-7.25%,16.2%,-5.41%,21.1%,4.1%,1.67%,6.17%,32.4%,2.97%,13.4%,-6.34%
CCn1cnnc1CNC(=O)NC(C)C(C)C (configuration not stated),-4.76%,13%,3.19%,7.03%,-4.68%,0%,12.5%,22.8%,2.91%,7.32%,-1.46%
CN(C)CC1CN(CCOc2cccc(C#N)c2)CCO1 (configuration not stated),-2.7%,-5.26%,-2.16%,-5.38%,-4.95%,5.75%,-8.71%,-3.58%,1.48%,3.7%,4.04%
CC(c1ccco1)N(C)Cc1nc2c(cnn2C)c(=O)[nH]1 (configuration not stated),-2.49%,24.3%,-5.7%,5.24%,3.44%,2.77%,15.1%,11.7%,-8.91%,28.1%,-9.16%
O=C(c1ccncc1F)N1CCN(CC2CC2)c2ncccc2C1,-8.25%,-1.33%,4.65%,-2.72%,-9.63%,-14.6%,10.2%,-11%,-6.35%,-10.3%,-9.4%
CC(NC(=O)CNCCn1cccn1)c1ccc2c(c1)CCCC2 (configuration not stated),-8.2%,13%,-1.74%,15.8%,3.37%,-6.41%,9.46%,-3.61%,12.6%,26.8%,-9.3%
COCCN1CCC(N(Cc2noc(C3CC3)n2)C(C)=O)C1 (configuration not stated),-2.54%,13.5%,-5%,-6.65%,-5.11%,-0.924%,18.3%,20.9%,0.99%,11%,-8.27%
CNc1nc(CNC(=O)Nc2cccc(-c3nnco3)c2)cs1,-5.07%,8.11%,1.7%,-1.65%,-3.81%,-4.25%,4.13%,-4.5%,2.97%,1.22%,4.29%
CS(=O)(=O)N1CCOC2(CCCN(c3cnccn3)C2)C1 (configuration not stated),-3.81%,0%,-1.28%,-4.89%,-2.83%,1.74%,6.09%,1.81%,1.07%,1.24%,0.866%
CN(Cc1ccc(Cl)s1)C(=O)NCc1nnc2n1CCC2,-2.21%,21.1%,2.58%,-10.7%,4.2%,-3.96%,7.87%,0.395%,6.4%,18.5%,-7.27%
O=C(NCCOc1ncc(Cl)cc1Cl)c1ccncc1,-9.07%,0%,3.95%,4.2%,-5.27%,-1.67%,9.72%,14.8%,7.92%,8.54%,-3.07%
Cc1noc(C)c1C(=O)NCC(O)c1ccc(F)cc1F (configuration not stated),-3.08%,0%,-4.32%,-2.42%,-3.06%,1.66%,3.05%,10.6%,-3.96%,-6.1%,10.4%
CC(C)(C)c1cnc(CN2CCCC2Cn2cccn2)o1 (configuration not stated),-0.386%,0%,6.71%,-3.67%,5.19%,-0.38%,5.16%,-9.18%,2.46%,3.8%,-4.77%
Cc1nc2cc(C3CCN(Cc4cccc(F)c4F)C3)nn2c(O)c1C (configuration not stated),-0.873%,12.2%,12.9%,-3.49%,0.988%,-1.16%,2.81%,10.8%,3.23%,11.7%,-14.4%
Cc1nc(C2CCCN(C(=O)c3cccc(S(C)(=O)=O)c3)C2)no1 (configuration not stated),-1.36%,-1.27%,5.98%,4.04%,-1.95%,7.96%,12.3%,-20.9%,0%,0%,3.1%
CCN(c1ccc(C(=O)NCCCN2CCCC2)cc1)S(=O)(=O)CC,-0.13%,5.26%,-1.17%,-1.94%,-9.83%,-7.1%,14.1%,-5.53%,4.25%,7.79%,-3.78%
CN(Cc1ccc(F)cc1)CC1(O)CCCN(CC(C)(C)C)C1=O (configuration not stated),-5.95%,-1.39%,-3.53%,-2.57%,3.79%,3.09%,-3.16%,1.55%,-7.37%,-2.56%,0.558%
